High-throughput results deposited in PubChem BioAssay by National Center for Advancing Translational Sciences (NCATS).
Shown are actives, neighbours in structure and some others; about 21% of the full set was active somewhere.
Pf growth 48h: Primary qHTS for delayed death inhibitors of the malarial parasite plastid, 48 hour incubation. P. falciparum luciferase growth in erythrocytes, 48 h. Potency, µM (titrated, usually from 28.7 µM), for the others: at the highest dose activity change, negative = inhibition, most hits filed as inhibitors. 310,000 compounds, 5.9% hits. AID 504832, 2011; further: potency means the concentration at half of the fitted maximal effect; on the % scale 0 is the no-effect control and ±100 the full control effect
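Compounds are pin-transferred into medium, infected erythrocytes (2% hematocrit, 0.1% parasitemia final) are added, and plates sit one parasite generation at 37 C in 5% CO2. Detection reagent is then added and luminescence measured.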
AMA1 RON2 block: qHTS for Inhibitors of AMA1-RON; Towards Development of Antimalarial Drug Lead: Primary Screen | Plasmodium falciparum AMA1 (3D7) - RON2 peptide interaction | AlphaScreen AMA1-biotinylated RON2 peptide binding | Potency, µM (highest dose often 58.2 µM), for the others: top-dose activity change, negative = inhibition, actives largely listed as inhibitors | 360,000 compounds, 0.2% hits | AID 720542, 2013;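 further: potency means the concentration at half of the fitted maximal effect; 0% = vehicle wells and -100% = peptide control; nearly all actives have a fitted effect of over 45% in size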
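AMA1 (3D7) with his tag at 25 nM final met compounds first, then biotinylated RON2 peptide at 25 nM; detection used donor plus acceptor beads, 10 µg/mL apiece, read by AlphaScreen after 30 min at room temperature.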
Cycloheximide cs: Cycloheximide Counterscreen for Small Molecule Inhibitors of Shiga Toxin; cell reporter, cycloheximide protein synthesis inhibition counterscreen; max response, %; 300,000 compounds, 12% hits; in the data active means max response mostly above about 13%, no sharp cut-off; inactive means mostly below about 14%; further: read at 38.3 µM for the half of the compounds with a filed dose; 0% is about no effect
Pf growth 96h: Primary qHTS for delayed death inhibitors of the malarial parasite plastid, 96 hour incubation | P. falciparum luciferase reporter growth, 96 h | Potency, µM (highest dose often 28.7 µM), for the others: at the top dose activity change, negative = inhibition, actives largely listed as inhibitors | 320,000 compounds, 6.9% hits; further: potency means the concentration at half of the fitted maximal effect; on the % scale 0 is the no-effect control and ±100 the full control effect
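Compounds incubated with erythrocytes infected by luciferase-expressing P. falciparum (2% hematocrit, 0.05% parasitemia final) for 96 hours, 37 C in 5% CO2. Growth inhibition scored as decreased luciferase luminescence.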
Shiga toxin inh: A qHTS for Small Molecule Inhibitors of Shiga Toxin; inhibition, % at 38.7 µM; Vero cells, Shiga toxin protein synthesis inhibition reporter; 290,000 compounds, 9.2% hits; in the data active means inhibition mostly above about 28%, no sharp cut-off; inactive means mostly below about 43%; further: 0% is about no effect
HCV inhibitor: qHTS Assay for Inhibitors of Hepatitis C Virus (HCV); Potency, µM (highest dose often 41.8 µM), for inactives: at the highest dose activity change, negative = inhibition, usual class: inhibitors; Huh7.5.1 HCVcc-Cre infection, luciferase reporter, 44 h; 340,000 compounds, 3.4% hits; further: potency means the concentration at half of the fitted maximal effect; on the % scale 0 is the no-effect control and ±100 the full control effect
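After 44 h co-culture of compound, cells and HCVcc-Cre (~0.5 moi), substrate is added for 15 min at room temperature and luciferase measured over 15 sec. Cells were seeded at 1,000/well and pre-cultured 4 h.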
* hit, by the source's call; ? = inconclusive; . = no result given; [ ] = remark or other dose. Unless noted, the call rests on the fitted dose curve; in most records, active means well fitted curve in the direction sought with a large enough effect; inconclusive means small, poorly fitted or top-dose-only effect, or another doubt; inactive means no such curve, though single readings can be large; an effect the other way counts as inactive or inconclusive.

SMILES | Pf growth 48h | AMA1 RON2 block | Cycloheximide cs | Pf growth 96h | Shiga toxin inh | HCV inhibitor
COc1ccc(S(=O)(=O)n2nc(-n3c(C)ccc3C)c3c(F)cccc32)cc1OC | 5.86µM* | -21.9% | 5.4 | ? | 1.3 | ?
Cc1ccccc1Oc1cc(NC(=O)Cn2cnc([N+](=O)[O-])c2)cc([N+](=O)[O-])c1 | 10.4µM* | -7.9% | 10.9 | ? | 0.7 | ?
COC(=O)CN(C#N)c1nc(NC(C)C)nc(OC)n1 | -0.4% | 8.8% | -3.5 | ? | -3.1 | -5.5%
Fc1cccc(/C=N/n2c(C3CCCCC3)n[nH]c2=S)c1 | 14.4% | 93.7% | 1.4 | 41.6% | 23.9 | 9.5%
COc1ccc(N2CCN(S(=O)(=O)c3ccc(OC)c(-c4noc(C)n4)c3)CC2)cc1 | . | . | -8.2 | . | -1.7 | .
O=C(Nc1nc2ccccc2s1)C1c2ccccc2Oc2ccccc21 | 10.8% | -14.5% | -2.7 | 67.8% | -13.2 | ?
CN1OC[C@@H]2CN(Cc3cc(Cl)cc(Cl)c3)[C@H](c3cccc(-c4ccc(C#N)cc4)c3)C[C@@H]21 | . | -16.3% | . | . | . | .
CCC1CCCCN1S(=O)(=O)c1ccc2c(c1)CCN2C(=O)C1CCC1 (centres undefined) | 9.28µM* | 8.3% | -1.2 | . | -14.7 | ?
CC(C)OC(=O)c1ccc2nc3ccccc3nc2c1 | 69.9% | -13.5% | 87.1* | 124.2% | 124.8* | -23.1%
CC(C)CNC(=O)c1cccc(NC(=O)c2ccc3c(c2)C(=O)N(C)C3=O)c1 | 0.0% | 4.9% | -0.9 | 123.2% | 16.1 | 2.7%
Cn1c(=O)c2c(nc(NCc3ccc4c(c3)OCO4)n2Cc2ccccc2F)n(C)c1=O | ? | -4.0% | -10.0 | 5.9% | 41.9 | ?
COCCN(CCOC)c1ncnc2c1cnn2-c1ccccc1 | 45.6% | 12.8% | 15.1* | 64.4% | 34.2* | -14.2%
COc1ccc(C(=O)CN2C(=O)NC3(CCCc4ccccc43)C2=O)cc1 (centres undefined) | ? | -14.2% | . | 10.4µM* | . | -10.7%
O=C(Nc1ccc(Cl)cc1)c1cccs1 | 38.6% | 15.7% | 60.0* | 15.1% | 82.5* | -24.0%
CC(C)[C@H](NC(=O)N1c2ccccc2NC(=O)[C@@H]1C(C)C)C(=O)N[C@@H](Cc1ccccc1)C(=O)O | -1.6% | 0.0% | 0.8 | ? | 1.7 | 16.2%
O=C(Nc1nc(=O)c2ccccc2s1)c1ccc(Cl)cc1 | 76.0% | -13.7% | 19.5* | 36.2% | 33.9 | 2.7%
CCOC(=O)c1sc(NC(=O)CCN2C(=O)c3ccccc3C2=O)c(C(=O)OCC)c1C | 16.2% | 0.4% | 12.6* | 13.1µM* | 22.0 | ?
Clc1cccc(Cl)c1Cn1cnc2c(NCc3ccco3)ncnc21 | -9.4% | -1.4% | -6.2 | . | -18.6 | -1.8%
COc1ccc(CN(C)C(=O)C2CCN(S(=O)(=O)c3cccs3)CC2)cc1F | ? | 12.0% | . | ? | . | 13.0%
Cc1cc(C(=O)NCCN2CCOCC2)ccc1[N+](=O)[O-] | 47.6% | -13.4% | -1.8 | -27.9% | 8.3 | 4.5%
CN1CCN(C(c2cccnc2)c2ccc3cccnc3c2O)CC1 (centres undefined) | ? | -31.5% | 6.2 | . | 6.3 | ?
O=C(CCc1nnc(CCCCc2ccccc2)o1)NCc1cccc(F)c1 | -8.1% | 7.9% | 1.2 | ? | 13.1 | -1.6%
COc1ccc(S(=O)(=O)N2CCCC2CNC(=O)C(=O)NCc2cccs2)cc1 (centres undefined) | ? | -10.6% | . | ? | . | -1.4%
Cc1ccc(-c2nc(-c3ccncc3)no2)c(Cl)c1 | 93.4% | 11.9% | 34.8* | -29.4% | . | -14.0%
CCCCCc1cc(=O)oc2c(C(CCN(CC)CC)c3ccc(N(C)C)cc3)c(OC)cc(OC)c12 (centres undefined) | ? | 25.1µM* | -7.2 | ? | -1.4 | ?
SMILES | Pf growth 48h | AMA1 RON2 block | Cycloheximide cs | Pf growth 96h | Shiga toxin inh | HCV inhibitor
COc1cc(SC)ccc1C(=O)Nc1ccc(OCC(=O)N2CCOCC2)cc1 | 61.1% | -3.4% | 16.5* | 3.0% | 60.9* | -7.8%
CC(C)NC(=O)c1ccc(CSCc2ccccc2Cl)o1 | 1.47µM* | -5.7% | 26.5* | 4.65µM* | 20.7 | ?
CCOC(=O)c1ccc(NC(=O)CN2C(=O)CSC(C)C2=O)cc1 (centres undefined) | -0.5% | 6.2% | 12.9* | 48.6% | 16.6 | 5.1%
CCOC(=O)c1c(C)[nH]c(C(=O)OCc2ccccc2)c1C | 160.6% | -5.1% | 87.2* | -61.2% | 59.5* | .
CN(Cc1nc(Cc2cccc(F)c2)no1)CC1CCOCC1 | 2.0% | 3.3% | -1.1 | 14.7µM* | 2.0 | 10.1%
COC(=O)CCSCC(=O)N1N=C(c2ccc(Br)cc2)CC1c1cccc(OC)c1OC (centres undefined) | ? | ? | 9.1 | ? | -13.4 | 10.6%
Cc1c(N(C)S(=O)(=O)c2ccc(Cl)c(C(=O)N3CCC(C(N)=O)CC3)c2)c(=O)n(-c2ccccc2)n1C | 4.6% | -8.9% | . | 10.1% | . | 15.4%
C=C1C2=C(C(=O)N1OC)[C@@H](O)[C@@](C)(O)[C@@H](CCCCC)O2 | . | 21.1% | . | . | . | .
CCOC(=O)c1c(C)[nH]c(C(=O)CSc2nccc(C)n2)c1C | 84.6% | 6.5% | 37.1* | 70.2% | 87.3* | ?
CN(C)S(=O)(=O)c1ccc(C(=O)NCCOc2ccccc2)cc1 | 143.3% | 2.0% | 40.1* | . | 82.8* | 1.5%
Clc1cc(Br)ccc1NCc1cccnc1 | 0.0% | 9.2% | 13.5 | -13.9% | 2.7 | -4.1%
CCN(c1ccc(NC(=O)c2ccc(Cl)nc2)cc1)C(C)C | 5.6% | -0.1% | 24.0* | 25.1% | 37.9* | 15.3%
O=C(c1ccco1)N1CCN(Cc2nnnn2C2CCCCC2)CC1 | -7.2% | -10.1% | -6.5 | 32.2% | -8.6 | 12.5%
NC(=O)C1CCN(C(=O)C2CCC(=O)N(CC3CCCCC3)C2)CC1 (centres undefined) | 33.3% | -3.3% | -1.0 | ? | -5.2 | 0.4%
CC(C)(C)NCc1cc(Br)ccc1OCc1cccs1 | ? | 7.6%[11.6 µM] | -0.9 | 29.4% | -23.9 | ?
CC(=O)N(C)c1ccc(NC(=O)/C=C/c2ccccc2Cl)cc1 | ? | -4.2% | 80.4* | ? | 41.1* | ?
CCC(C)Sc1ccc([C@@H]2[C@H]3C(=O)N(CC)C(=O)[C@H]3[C@]3(C(=O)OC)CCCN23)cc1OC (some centres undefined) | 11.7µM* | -15.7% | . | 10.4µM* | . | -1.9%
COc1ccc(CNC(=O)CCS(=O)(=O)c2cc3c(cc2Cl)NC(=O)CO3)cc1 | 2.8% | 26.6% | 7.8 | 4.4% | -0.9 | 3.4%
CCCS(=O)(=O)c1c(S(=O)(=O)CCC)c2c(C(N)=O)cccn2c1C(=O)c1ccc(F)cc1 | 8.4% | 2.3% | -0.1 | 14.0% | -3.6 | -18.1%
CCN(CC)Cc1cc2[nH]c3c4ccc(Cl)cc4ncc3c2cc1OC | 0.0738µM* | -11.1% | -6.6 | 0.0928µM* | -8.5 | ?
CN(C)c1nc(NC(C)(C)C)nc(SCC(=O)Nc2ccccc2)n1 | 14.7µM* | -8.2% | 6.4 | -4.2% | -0.8 | ?
CCN(CC)S(=O)(=O)c1ccc(C)c(C(=O)Oc2cccc(-c3cnc4ccccc4n3)c2)c1 | 211.6% | 10.7% | 4.5 | -7.3% | 11.1 | -20.4%
